Assay results from PubChem BioAssay AID1347416 (National Center for Advancing Translational Sciences (NCATS), 2020).
The whole screen tested about 4,100 compounds, of which about 1,600 (39%) were called active. Not shown: some 25% with an inconclusive outcome. The call rests on the fitted dose curve; in most records, active means well fitted inhibition curve with a large enough effect; inconclusive means small, poorly fitted or top-dose-only effect; inactive means no such curve, though single readings can be large or run the other way. The list shows a part of the results. Where a call stands in place of a potency, no number is given.

Experiment: qHTS Validation assay for Inhibitors of Plasmodium falciparum Dd2 growth in vitro; further: nearly all actives have a fitted effect of over 70% in size
Settings: P. falciparum Dd2 in RBCs, SYBR Green growth, 72 h; series mostly up to 28.7 µM
In short: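 P. falciparum Dd2-infected red blood cells (2.5% hematocrit, 0.3% parasitemia) grown 72 h at 37 °C under 5% O2 with compounds in a titration, 29 uM to 0.5 nM final. Growth read as SYBR Green-1 fluorescence after ~16 h lysis; artesunate 300 nM as positive control.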
Potency means the concentration at half of the fitted maximal effect.

SMILES | Potency
CCOC(=O)c1c(C)[nH]c2c1-c1ccccc1C(=O)C2=O | 2.37 µM (active)
Cc1ccc2nc(-c3ccccc3O)c(Nc3ccccc3C)n2c1 | 2.37 µM (active)
COCCCNC(=O)CCN(CCC(C)C)C(=O)c1cc(C)oc1C | inactive
CCOc1ccc(N2C(N)=NC(N)=NC2(C)C)cc1 | inactive
Cc1ccc(CN(C)C(=O)c2cc(COc3ccc(F)cc3Cl)on2)o1 | inactive
O=C(Nc1ccccc1)c1cnc(N2CCCCC2)c2ccccc12 | inactive
Cc1ccc(C)c(OC(=O)CSc2nnc(-c3cccs3)o2)c1 | inactive
CCCNc1ccc(-c2nc(-c3ccncc3)no2)cc1[N+](=O)[O-] | inactive
COc1ccc(S(=O)(=O)N2CCCC(Cc3noc(-c4ccncc4)n3)C2)cc1 (stereo unspecified) | inactive
Cc1ccc2c(C)c(C(=O)N3CCCC3c3nc(C(C)C)no3)oc2c1C (stereo unspecified) | 6.68 µM (active)
CCCc1noc(-c2ccn3c(CNC(=O)c4ccc5ccccc5n4)nnc3c2)n1 | inactive
COc1cccc(OC)c1C(=O)NC(=S)Nc1ccc2c(c1)C(=O)N(C)C2=O | 0.944 µM (active)
O=C(CC1CCCN(c2cnn(CC3CC3)c(=O)c2)C1)N1CCN(c2ccccn2)CC1 (stereo unspecified) | inactive
Cc1cc(C(C)c2ccccc2)c(O)c(CN2CCOCC2)c1C (stereo unspecified) | 2.99 µM (active)
O=C(Cn1ccn2nc3c(c2c1=O)CCCCC3)NCc1ccccc1Cl | inactive
CN(C)c1ncnc2sc3c(c12)CCN(Cc1ccc2cc[nH]c2c1)C3 | inactive
O=C(c1ccccc1OCC1CCCN(Cc2ccncc2F)C1)N1CCCCC1 (stereo unspecified) | 10.6 µM (active)
Cc1cccc(NC(=O)Cn2nc3n(c2=O)CCCC3)c1C | inactive
COc1ccc(C(=O)NCc2nnc3ccc(-c4ccc(F)cc4)nn23)c(OC)c1 | inactive
CCCOc1cccc(C(=O)Nc2ccc(-c3cc4ccccc4oc3=O)c(C)c2)c1 | inactive
COc1ccc(-c2noc(-c3cccn3CC(=O)Nc3ccccc3C)n2)cc1F | 5.31 µM (active)
COC(=O)c1[nH]c2cccc(Cl)c2c1NC(=O)CN1CCCCC1C (stereo unspecified) | inactive
Cc1cc(Cl)c(S(=O)(=O)N2CCN(c3ccccn3)CC2)cc1OCC(=O)NC1CCCCC1 | 0.668 µM (active)
CCC(C)(C)n1nnnc1C(c1cccnc1)N1CCN(c2cccc(C(F)(F)F)c2)CC1 (stereo unspecified) | 6.68 µM (active)

SMILES | Potency
CCOC(=O)N1CCc2c(sc3nc4n(c(=O)c23)N=C(c2ccc(OC)cc2)CS4)C1 | inactive
Oc1ccccc1C1=NN(c2ccccc2)C(c2ccccc2)C1 (stereo unspecified) | 7.5 µM (active)
O=C(/C=C/c1ccco1)NC(=S)Nc1ccccc1N1CCCC1 | 2.66 µM (active)
CC(C)n1nc(OC(C)(C)C(=O)NCC2CCOCC2)c2cc(CN3CCOCC3)ccc21 | inactive
COc1cc2c(C(=O)N3CCN(c4cc(Cl)ccc4C)CC3)cn(CC(C)C)c(=O)c2cc1OC | 15 µM (active)
CNC(=O)[C@H]1C[C@H](Oc2cccnc2)CN1S(=O)(=O)Cc1ccccc1F | inactive
COc1ccc(NC(=O)CN(C)C(=O)c2oc3c(ccc4ccccc43)c2C)cc1 | 0.531 µM (active)
CC1(C)C(=O)N(CC2CCOCC2)[C@H]2CN(Cc3ccccc3O)C[C@H]2[S+]1(=O)[O-] | inactive
CCc1ccc(OCC(=O)Nc2ccc(-c3nc4ncccc4o3)cc2)cc1 | inactive
Cn1nc(C(F)(F)F)c(-c2cccc(C(F)(F)F)c2)c1NC(=O)Nc1ccc(F)cc1 | 2.37 µM (active)
N#Cc1ccc(NC(=O)Nc2ccc(Cl)cc2)cc1 | 5.31 µM (active)
Cc1ccccc1C1C(C#N)=C2N=C(N)c3c(sc4c3CCCCC4)N2C2=C1C(=O)CCC2 (stereo unspecified) | 2.66 µM (active)
CCOC(=O)Cc1csc(NC(=S)NC(=O)c2ccc(C)cc2)n1 | inactive
CCCCCNc1nc2sc3c(c2c(=O)n1-c1cccc(Cl)c1)CCN(C)C3 | 7.5 µM (active)
CCCOc1ccc(-c2nonc2NC(=O)c2cc(OC)c(OC)c(OC)c2)cc1OCCC | 5.96 µM (active)
O=C(c1cc(C(F)(F)F)[nH]n1)N1CC[C@@H](c2ccc(F)cc2)[C@H](O)C1 | inactive
COCCOc1cc(-c2noc([C@@H]3CCCN3CC3CC3)n2)ccn1 | 15.3 µM (active)
COc1ccc(S(=O)(=O)N2CCN(C(=S)NCC3CCCO3)CC2)cc1OC (stereo unspecified) | 6.68 µM (active)
CCCc1cc(=O)oc2cc(C)cc(OCC(=O)Nc3cccnc3)c12 | 0.531 µM (active)
CN1CCN(c2ccc3ncc(Nc4ccccc4-c4ccccc4)n3n2)CC1 | 0.863 µM (active)
COc1ccccc1CNC[C@H]1O[C@H](Cc2cc(CN(C)Cc3ccccc3)on2)CC[C@@H]1O | 2.99 µM (active)
CCc1cccc(NC(=O)N2CCCC(c3noc(COc4ccccc4F)n3)C2)c1 (stereo unspecified) | inactive
Cc1ccc(C)c(-c2cc3c(=O)n(CCNC(=O)c4ccncc4)ccn3n2)c1 | inactive
CC1CCCN(Cc2c(O)ccc3c(=O)c(-c4ccccc4Cl)c(C(F)(F)F)oc23)C1 (stereo unspecified) | 0.842 µM (active)

SMILES | Potency
O=C(Nc1cccc(F)c1)N1CCC(Oc2ncccc2C(=O)N2CCCCC2)C1 (stereo unspecified) | inactive
CCOC(=O)C1CCN(C(=O)CSc2nc(N)cc(=O)[nH]2)CC1 | inactive
Cn1cnc(C(=O)NCC(=O)N2CCCCCNC(=O)CC2c2ccccc2)c1 (stereo unspecified) | inactive
O=C(NCc1nc(-c2ncccn2)no1)c1csc(-c2cccs2)n1 | inactive
Cc1ccc(Oc2c(C)nc(-c3ccccc3)[nH]c2=O)cc1 | 5.31 µM (active)
CC(C)c1ccccc1Oc1c(C(F)(F)F)oc2c(CN3CCN(C)CC3)c(O)ccc2c1=O | 0.668 µM (active)
Cc1cc(C(=O)CN2C(=O)NC(C)(c3cccc(Br)c3)C2=O)c(C)n1Cc1ccco1 (stereo unspecified) | 13.3 µM (active)
CN(C1CCCCC1)S(=O)(=O)c1ccc2c(c1)c(=O)c(C(=O)N1CCN(c3ccccc3F)CC1)cn2C | inactive
CCOc1ccccc1NC(=O)c1c(NC(=O)COc2ccccc2)sc2c1CCCCC2 | inactive
COCCO[C@H]1C(=O)N(C2CCN(C(=O)COc3ccccc3)CC2)[C@H]1c1ccncc1 | inactive
Cc1cc(C)cc(C(=O)NC2CCN(c3cc(-c4ccc(F)cc4)[nH]n3)C2)c1 (stereo unspecified) | inactive
COc1ccc(CNC(=O)C[C@@H]2CCNC[C@@H]2Cc2cc(-c3ccccc3)on2)cc1OC | inactive
Cc1cc(N2CCC(N(C)C3CCCC3)CC2)nc2cc(O)ccc12 | 5.96 µM (active)
Cc1cccc(N2CCN(C(=O)CCc3nnc4n(CC(C)C)c(=O)c5ccccc5n34)CC2)c1C | 3.35 µM (active)
CNC(=O)c1cc(-c2ccc([S+](C)(=O)[O-])cc2)cc2c1OCCN2Cc1cccnc1 | inactive
COCCn1c(=O)n([C@H]2CCCN(C(=O)CC3CCCCC3)C2)c2ncccc21 | inactive
COc1ncc(-c2cc(C(=O)NCc3c(C)cc(C)[nH]c3=O)c3c(c2)N(C(C)C)CCO3)cn1 | 9.44 µM (active)
COc1ccc(C(=O)N2CCC3(CC2)OC(=O)N(Cc2ccc(O)cc2)C3(C)c2ccccc2)cn1 (stereo unspecified) | 6.68 µM (active)
COCCCn1c(=N)c(C(=O)NCC2CCCO2)cc2c(=O)n3cc(C)ccc3nc21 (stereo unspecified) | inactive
COc1cccc(CN2CCCC(N3CCN(c4cccc(C(F)(F)F)c4)CC3)C2)c1O (stereo unspecified) | 0.842 µM (active)
O=c1nc2ccccn2c2ccc(S(=O)(=O)N3CCCCC3)cc12 | inactive
O=C(CCS(=O)(=O)c1cc(Br)cc2c1N(C(=O)C1CC1)CC2)Nc1ccc(Br)cc1F | 3.35 µM (active)
COc1ccc2cc3cc(C(=O)NCCC(C)C)oc3nc2c1 | inactive
CCOC(=O)C1CCN(C(=O)c2cc(C(C)(C)C)nn2Cc2ccccc2)CC1 | 4.73 µM (active)

SMILES | Potency
Cc1noc(C)c1-c1cc2cc(CN(C)C)oc2c(NCc2cccnc2)n1 | 1.22 µM (active)
CN(C)c1cc(N2CCCC(NC(=O)NCc3ccccc3)C2)ncn1 (stereo unspecified) | inactive
Cn1cnc2ccc(-c3cccc(O)c3)nc2c1=O | 6.11 µM (active)
CN1C(=O)CCC2(C(=O)O)CCCC=C12 (stereo unspecified) | inactive
O=C(Cc1c[nH]c2ccccc12)N1CCc2c(nc(-c3ccc(F)cc3)[nH]c2=O)C1 | inactive
Cc1nc2ccc(NC(=O)c3cc(S(=O)(=O)N(C)c4ccccc4)ccc3Cl)cc2s1 | 0.842 µM (active)
N/C(=N\OC(=O)c1cccc(F)c1)c1ccccn1 | inactive
CCOC(=O)c1sc(NC(=O)C(C)Sc2nc(-c3ccccc3)cc(C(F)(F)F)n2)c(C(=O)OC)c1C (stereo unspecified) | 2.37 µM (active)
O=C1NCCCCCCN(Cc2ccncc2)[C@@H]2CN(C(=O)NC3CCCCC3)CC[C@@H]12 | inactive
Cc1nccn1C1(C(=O)O)CCN(Cc2ccc(-c3ccn[nH]3)o2)CC1 | inactive
O=C(NC1CCCC1)N1CCC(Cc2nncn2CC2CC2)CC1 | inactive
O=C(Nc1ccc2c(N3CCCC3)ncnc2c1)c1cccc(F)c1 | 4.73 µM (active)
c1ccc(-c2noc(-c3cncnc3NC3CCCCCC3)n2)cc1 | inactive
COc1cccc(C2C3=C(N=c4s/c(=C\c5ccccc5O)c(=O)n42)c2ccccc2CC3)c1OC (stereo unspecified) | 2.99 µM (active)
CC1(c2ccccc2)N(Cc2ccc(O)cc2)C(=O)OC12CCN(Cc1c[nH]c3ccccc13)CC2 (stereo unspecified) | 5.31 µM (active)
C[C@H]1CN=C(N(C)C)N1CCC1CCCCC1 | inactive
CCCCOc1cccc(C(=O)N(Cc2ccc(Br)o2)C2CCS(=O)(=O)C2)c1 (stereo unspecified) | inactive
O=C(NCc1ccco1)C1CN(S(=O)(=O)c2ccccc2)CC12CCCCC2 (stereo unspecified) | inactive
O=C(NCc1ccccc1)N1CCC(c2nc(C3CCOCC3)no2)CC1 | inactive
O=C(Nc1ccsc1C(=O)NC1CCCCC1)c1ccc(F)cc1 | 6.68 µM (active)
O=c1cc(-c2ccncc2)oc2c(-c3cccc(CO)c3)nccc12 | inactive
CC1(c2ccccc2)O[C@@H]2C[C@H]3[C@@H]4CCC5=CC(=O)C=C[C@]5(C)[C@@]4(F)[C@@H](O)C[C@]3(C)[C@]2(C(=O)CO)O1 (stereo partly specified) | 4.73 µM (active)
Cc1ccc(CN2CCc3nc(C(=O)Nc4cccnc4)oc3CC2)cc1 | inactive
CC(=O)N1CCC(Cc2ncc(C)n2CC2CC2)C1 (stereo unspecified) | inactive
